Assay outcomes: PubChem, National Center for Advancing Translational Sciences (NCATS)
The list is not random: actives were taken first. Their share in the collection is about 19%.
ELG1 repair inh: qHTS screen for small molecules that inhibit ELG1-dependent DNA repair in human embryonic kidney (HEK293T) cells expressing luciferase-tagged ELG1; HEK293T ELG1-luciferase reporter, luminescence, 16 h; DNA damage induced by 5-fluorouridine; Potency, µM (top dose mostly 46.1 µM), inactives show top-dose activity change, negative = inhibition, usual class: inhibitors; 330,000 compounds, 2.3% hits; AID 504467, 2011; also: potency is read from the fitted curve at half-maximal effect; nearly all actives have a fitted effect of over 55% in size
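HEK293T cells expressing luciferase-tagged ELG1 (2,000/well) received 5-Fluorouridine plus compound or DMSO for 16 hr at 37 °C. Luciferase was read by ONE-Glo luminescence after 30 min at room temperature.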
Giardia killer: Small Molecules that selectively kill Giardia lamblia: qHTS; Giardia lamblia trophozoite viability; 340,000 compounds, 0.15% hits; activity change, % at 7.66 µM, hits read low; in the data active = activity change below about -80%; inconclusive = between about -30% and that limit;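 also: parasites exposed to compound for two days anaerobically before the ATP read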
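Giardia lamblia trophozoites (100 cells/well) were incubated with compounds for 48 h at 37 deg C under anaerobic conditions. Viability was read as ATP content by one-step luminescence after 15-30 min at room temperature.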
DT40 TDP1 no CPT: qHTS for Inhibitors of human tyrosyl-DNA phosphodiesterase 1 (TDP1): qHTS in cells in absence of CPT; DT40 Tdp1-/- hTDP1 cells, no CPT, ATP luminescence, 48 h; 420,000 compounds, 15% hits; Potency, µM (doses to about 46.2 µM), for the others: at the highest dose activity change, negative = growth inhibition, usual class: inhibitors; also: potency is read from the fitted curve at half-maximal effect; nearly all actives have a fitted effect of over 55% in size
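DT40 Tdp1-/-;hTDP1 cells, no CPT (DMSO vehicle only), 400 cells/well; compounds pin-transferred; ≥48 hr, 37 °C; CellTiter-Glo 30 min RT dark, luminescence read.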
TDP1 cell CPT: qHTS for Inhibitors of human tyrosyl-DNA phosphodiesterase 1 (TDP1): qHTS in cells in presence of CPT. 420,000 compounds, 12% hits. Potency, µM (series often up to 46.2 µM), for inactives: top-dose activity change, negative = growth inhibition, actives largely listed as inhibitors. chicken DT40 Tdp1-/-;hTDP1 cells + 20 nM CPT, ATP luminescence, 48 h; also: potency is read from the fitted curve at half-maximal effect; nearly all actives have a fitted effect of over 55% in size
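Chicken DT40 Tdp1-/- cells stably complemented with human TDP1 were seeded at 400 cells/well in medium containing 20 nM camptothecin, exposed to pin-transferred compounds, and grown at 37 °C for at least 48 hr. Viability was read as ATP luminescence.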
IL-1B inflam inh: qHTS for Inhibitors of Inflammasome Signaling: IL-1-beta AlphaLISA Primary Screen. THP-1 LPS/ATP IL-1B secretion, AlphaLISA, 16 h; hits give low values. 360,000 compounds, 4.7% hits. activity change, % at 57.5 µM; in the data active = activity change below about -50%; inconclusive = mostly about -30% to -49%
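THP-1 cells pretreated 1 hr with compounds (up to 57.5 uM final), then stimulated with LPS (250 ng/mL final) plus ATP (1.25 mM final); secreted IL-1B measured by AlphaLISA after 16 hr, decreased signal indicating inhibition.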
TDP1 block: qHTS Assay for Inhibitors of Tyrosyl-DNA Phosphodiesterase (TDP1); Tyrosyl-DNA phosphodiesterase 1 (Homo sapiens), Q9NUW8; Potency, µM (doses to about 130 µM), inactives show top-dose activity change, negative = inhibition, hits mostly inhibitors; recombinant TDP1, AlphaScreen DNA substrate cleavage; 350,000 compounds, 0.28% hits; also: potency is read from the fitted curve at half-maximal effect; nearly all actives have a fitted effect of over 40% in size
Target sequence (Q9NUW8 whole entry, looked up): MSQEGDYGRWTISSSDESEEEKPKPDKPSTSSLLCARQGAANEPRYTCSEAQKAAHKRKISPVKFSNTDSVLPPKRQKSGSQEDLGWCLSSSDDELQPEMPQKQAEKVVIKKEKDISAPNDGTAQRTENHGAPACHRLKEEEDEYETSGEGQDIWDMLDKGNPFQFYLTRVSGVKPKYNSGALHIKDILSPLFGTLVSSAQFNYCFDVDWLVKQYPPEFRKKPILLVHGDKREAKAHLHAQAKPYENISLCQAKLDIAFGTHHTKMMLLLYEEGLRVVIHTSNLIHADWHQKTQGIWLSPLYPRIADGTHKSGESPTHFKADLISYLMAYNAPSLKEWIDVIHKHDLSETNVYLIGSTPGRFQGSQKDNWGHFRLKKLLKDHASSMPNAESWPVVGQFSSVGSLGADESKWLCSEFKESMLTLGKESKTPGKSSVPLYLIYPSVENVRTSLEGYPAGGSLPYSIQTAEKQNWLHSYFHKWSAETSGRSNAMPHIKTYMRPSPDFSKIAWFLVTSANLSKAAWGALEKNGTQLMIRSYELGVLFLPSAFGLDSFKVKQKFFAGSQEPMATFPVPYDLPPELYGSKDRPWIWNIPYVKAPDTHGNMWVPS
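Recombinant E. coli-expressed Tdp1 (1 nM) preincubated with compound 15 min at RT, then 5'-biotin/3'-phosphotyrosine-FITC DNA substrate (15 nM) added for 5 min. AlphaScreen beads (10 ug/ml) added, 10 min RT; tyrosine-FITC cleavage read as signal loss.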
* marks the source's active call; other numbers are inactive results; ? = inconclusive; / = no result shown; [ ] = remark or other dose. Unless noted, calls follow the shape of the dose curve; as a rule, active = well fitted curve in the direction sought with a large enough effect; inconclusive = small, poorly fitted or top-dose-only effect, or another doubt; inactive = no such curve, though single readings can be large; an effect the other way counts as inactive or inconclusive. % is scaled to controls: 0 for no effect and ±100 for the full control effect.

SMILES	ELG1 repair inh	Giardia killer	DT40 TDP1 no CPT	TDP1 cell CPT	IL-1B inflam inh	TDP1 block
O=C(COc1ccc(F)cc1)NC1CC(=O)N(c2ccc3c(c2)OCCO3)C1 (stereo not given)	/	/	-22%	-14%	/	3%
COc1ccc(N(C(=O)c2ccn[nH]2)C(C(=O)NC2CCCC2)c2ccc(F)cc2)cc1 (stereo not given)	1%	17	-18%	-24%	-15	-3%
O=C(NC1CCCCCC1)c1ccc(Br)o1	?	?	-2%	3%	12	3%[0.0935 µM]
COc1ccc(OC)c(Nc2nc(N)nc(CCl)n2)c1	?	6	18µM*	12µM*	-102*	/
O=C(C[C@@H]1C[C@@H]2c3cc(NS(=O)(=O)c4ccc(F)cc4)ccc3O[C@@H]2[C@@H](CO)O1)NC1CCCCC1	/	/	18µM*	?	-11	/
Cc1ccc(C(=O)N/C(=C/c2ccc(-c3cccc([N+](=O)[O-])c3)o2)C(=O)NC(C)C)cc1	?	1	?	?	-13	9%
Cc1ccc2c(c1)c1c(n2CC(O)Cn2c(C)nc3ccccc32)CCCC1 (stereo not given)	6%	-3	?	23µM*	-11	7%
CCn1c2ccccc2c2nc3cc(C(=O)O)ccc3nc21	?	2	-26%	12%	-56*	0%
CCc1ccc(NC(=O)N(CCN2CCOCC2)Cc2ccc3c(c2)CCCN3CC)cc1	?	1	?	?	-16	-4%
O=C(/C=C/c1ccco1)NC1=NCCS1	?	-2	-13%	-5%	26	/
CN1CCN(S(=O)(=O)c2cccc(C(=O)N3CCN(c4ccccc4)CC3)c2)CC1	12%	-13	13%	-18%	3	-15%
CCCC(=O)Nc1c(C(=O)OCC)[nH]c2ccccc12	?	37	1.8µM*	-21%	-54*	-3%
Cc1ccc(CNC(=O)CCC(=O)N2CCSc3ccccc32)cc1	/	/	23µM*	?	/	0%
O=C1C=CC(=C(c2ccc(O)cc2)c2ccc(O)cc2)C=C1	13µM*	-12	2.3µM*	9.2µM*	-100*	5%[56.1 µM]
Cc1ccc2c(CNCc3cccs3)c(C(=O)O)n(Cc3ccc(F)cc3)c2c1	/	/	5.2µM*	6.5µM*	/	3%
Cc1cc2nc(C)n(CCCNC(=O)Nc3ccc(F)cc3)c2cc1C	2%	3	23µM*	?	?	5%
COc1ccc(C(C(=O)NC2CCCC2)N(C(=O)c2snc(-c3ccc(F)cc3)c2N)c2cccc(F)c2)cc1 (stereo not given)	4%	6	7.3µM*	6.5µM*	40	3%
O=C(c1ccccc1)N1CCc2ccccc21	28%	-12	-14%	0%	-10	-4%
CN(C(=O)c1ccc2c(=O)n3c(nc2c1)CCCCC3)c1cccc(Cl)c1	-7%	10	23µM*	23µM*	-7	0%
CC1(C)CC2(C)OC(=N)C1(C#N)C2(C#N)C#N (stereo not given)	0%	-24	15µM*	?	-101*	/
O=[N+]([O-])c1ccc(/C=N/Nc2nc(N3CCOCC3)nc(N3CCOCC3)n2)cc1	?	/	/	/	/	7%
CCOC(=O)c1ccc(NC(=O)CSc2nc(=O)n3cccc(C)c3n2)cc1	-16%	-10	13µM*	21µM*	?	-3%
O=C(O)CN1CCNCCN(CC(=O)O)CCNCC1	/	14	?	?	-12	/
O=C1C=C(N2CCOCC2)c2ccccc2C1=O	?	18	2.3µM*	2.6µM*	-103*	/
NC(N)=N/N=C(\N=Nc1ccccc1)c1cccc2cccnc12	/	-7	21µM*	23µM*	-13	/
SMILES	ELG1 repair inh	Giardia killer	DT40 TDP1 no CPT	TDP1 cell CPT	IL-1B inflam inh	TDP1 block
Cc1ccc2cc(CN(CCN3CCOCC3)Cc3nnnn3Cc3ccco3)c(=O)[nH]c2c1C	-15%	13	-25%	?	-2	4%
O=C(CCC(=O)N1CCSc2ccccc21)NCc1cccc(Cl)c1	0%	-8	?	?	9	/
COc1cc(/C=C/C(=O)OCC(=O)N2CCN(S(=O)(=O)c3ccc(C)cc3C)CC2)cc(Cl)c1OC	?	16	18µM*	?	1	-6%[0.505 µM]
O=C(NC(=S)Nc1ccccc1N1CCCC1)c1ccccc1[N+](=O)[O-]	3%	-13	-5%	-17%	19	8%
Cc1ccc(-n2cc(CNC(C)Cn3cncn3)c(-c3ccc(F)cc3)n2)cc1 (stereo not given)	?	1	?	?	?	5%
CS(=O)(=O)Nc1ccc(C2=NN(S(C)(=O)=O)C(c3ccc4nccnc4c3)C2)cc1 (stereo not given)	?	-7	1%	-19%	1	3%
CCN(CC)S(=O)(=O)c1ccc(OC)c(NC(=S)Nc2cc(C)ccc2C)c1	-10%	/	/	/	/	0%
CN(C(=O)c1cnc(N2CCN(c3ncccn3)CC2)c2ccccc12)c1ccc(Cl)cc1	?	-4	21µM*	?	-84*	0%
COc1ccccc1CCNC(=O)C(=O)NCC1OCCN1S(=O)(=O)c1ccc(C)cc1 (stereo not given)	-7%	11	?	-23%	20	/
COc1ccc(N2C[C@H](Cc3ccccc3)[C@@H](CC(=O)Nc3ccccc3)C2=O)cc1	/	/	21µM*	?	-6	/
C[C@H](O)C#Cc1ccc2c(c1)O[C@@H](CN(C)Cc1ccc(-c3ccccc3)cc1)[C@H](C)CN([C@@H](C)CO)S2(=O)=O	/	/	3.7µM*	2.9µM*	?	/
O=C(NCCN1CCCCC1)Nc1cccc(F)c1	2%	19	-1%	29%	2	/
O=C(Nc1cccc2ncccc12)c1cccc(Br)c1	1%	-9	-17%	-6%	10	/
CCOC(=O)c1cnc(NCc2ccc(OC)cc2OC)c2ccccc12	/	/	?	?	/	-5%
CCn1ncc(C2=NOC(C(=O)Nc3c(C)n(C)n(-c4ccccc4)c3=O)C2)c1C (stereo not given)	1%	6	-3%	-3%	33	-1%
CCOC(=O)[C@]12CCCC=C1N(Cc1ccccc1)C(=O)[C@H](CC(=O)NCC13CC4CC(CC(C4)C1)C3)C2	/	/	?	?	-25	/
